The values that follow come from ChEMBL document CHEMBL5606458, “ASAP - ZIKV NS2B-NS3 protease fluorescence single point” (2024).

The target of this experiment is Nonstructural protein 3 (Zika virus) (UniProt A0A024AXB9).
The mark [1] stands for this setting: PRVABC59, Concentration 50.0 uM, Number of replicates 1.0.
The mark [2] stands for this setting: PRVABC59, Concentration 15.0 uM, Number of replicates 1.0.

In all, about 2,700 compounds went through this assay and about 160 (5.9%) showed an effect of 50% or more. The sample as a whole holds a higher share of strong results than the screen did.

Chain of Nonstructural protein 3 (Zika virus) (A0A024AXB9 as listed by the source): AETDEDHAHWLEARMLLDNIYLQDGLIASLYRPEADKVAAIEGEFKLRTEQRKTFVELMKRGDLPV

By inhibition is commonly meant the drop in the measured response relative to a control, in per cent. As to `Cc1cc(CO)c2cccc(Nc3cc(O)[nH]n3)c2n1`, the inhibition was 18.3% (PRVABC59, Concentration 49.95 uM, Number of replicates 2.0, Standard deviation 1.761368724187627 %) and 23.8% (PRVABC59, Concentration 99.9 uM, Number of replicates 2.0, Standard deviation 1.139118047569397 %). As to `Cn1cc(CNC(=O)c2ccccc2-c2cccnc2)cn1`, the inhibition runs as follows: (PRVABC59, Concentration 49.5 uM, Number of replicates 2.0, Standard deviation 0.5877340250731194 %) 0.299%; (PRVABC59, Concentration 99.01 uM, Number of replicates 2.0, Standard deviation 0.42986369479040104 %) -0.679%; (PRVABC59, Concentration 198.0 uM, Number of replicates 2.0, Standard deviation 0.566811449656849 %) -0.69%. Take `O=Cc1ccc(N2CCC(C(=O)N[C@H](CO)[C@H](O)c3ccc([N+](=O)[O-])cc3)CC2)cc1`: under setting [1], the inhibition worked out at 25.6%. `N#Cc1ccc(Cl)c(NC(=O)C2CCN(c3ccc(C=O)cc3)CC2)c1`: under setting [1], the inhibition amounted to 23.1%. As to `O=Cc1ccc(N2CCC(C(=O)NCc3ccccc3-n3cccn3)CC2)cc1`, the inhibition (PRVABC59, Concentration 10.0 uM, Number of replicates 1.0) came out at 21.4%. For the compound `N=C(N)NC[C@@H]1CCCN(C(=O)[C@H](Cc2ccc(CN)cc2)NC(=O)c2ccccc2)C1`, the inhibition is 2.68% (PRVABC59, Concentration 49.5 uM, Number of replicates 2.0, Standard deviation 0.6960698702606968 %); 12.8% (PRVABC59, Concentration 99.01 uM, Number of replicates 2.0, Standard deviation 1.1872902095434084 %); 26.8% (PRVABC59, Concentration 198.0 uM, Number of replicates 2.0, Standard deviation 0.3804343133987339 %).

In the case of `CN(C)CCN(Cc1ccccc1)C(=O)c1cc(Cl)ccc1NS(=O)(=O)c1ccc(Oc2ccccc2Cl)cc1`, the inhibition under setting [2] came out at 15.1%. Consider `Cc1ccc2ccccc2c1NC(=O)C1CCN(c2ccc(C=O)cc2)CC1`, for which the inhibition under setting [1] was 19.8%.

As to `CN(C)c1ccc(C(=O)Nc2cc(Cl)cc(C(=O)NC(C)(C)CO)c2)nc1`, the inhibition runs as follows: (PRVABC59, Concentration 49.5 uM, Number of replicates 2.0, Standard deviation 3.9613998246279105 %) -1.53%; (PRVABC59, Concentration 99.01 uM, Number of replicates 2.0, Standard deviation 2.7948399639930708 %) 0.849%. As for `Cc1cc(CO)c2cccc(NC(=O)c3cccc(Cn4cncn4)c3)c2n1`, the inhibition is -0.138% (PRVABC59, Concentration 49.95 uM, Number of replicates 2.0, Standard deviation 2.574308180740061 %) and 11.1% (PRVABC59, Concentration 99.9 uM, Number of replicates 2.0, Standard deviation 1.9018768762288814 %). Take `Cc1cnccc1NC(=O)c1ccccc1-c1nc(C(C)C)no1`: the inhibition (PRVABC59, Concentration 49.5 uM, Number of replicates 2.0, Standard deviation 0.2610834999883118 %) is -0.098%; the inhibition (PRVABC59, Concentration 99.01 uM, Number of replicates 2.0, Standard deviation 1.3020487023400833 %) was -0.148%; the inhibition (PRVABC59, Concentration 198.0 uM, Number of replicates 2.0, Standard deviation 1.8545350914642316 %) was found to be 0.672%. For `O=C(c1cc(Cl)ccc1NS(=O)(=O)c1ccc(Oc2ccccc2Cl)cc1)N1CCN(c2ccc(Br)cn2)CC1`, the inhibition under setting [2] is 18.6%. Same read-out and setting: with `O=C(NCCc1ccc(Cl)cc1Cl)c1cc(Cl)ccc1NS(=O)(=O)c1ccc(Oc2ccccc2Cl)cc1` the figure was 27.1%. For the compound `CN1CCN(C(=O)C2CCN(C(=O)C3CCN(c4ccc(C=O)cc4)CC3)CC2)CC1`, under setting [1], the inhibition stood at 21.1%. For `O=Cc1ccc(N2CCC(C(=O)N3CCC(N4CCCC4=O)CC3)CC2)cc1`, the inhibition under setting [1] amounted to 23.2%.

For `O=C(Nc1cc(Cl)ccc1Br)c1cc(Cl)ccc1NS(=O)(=O)c1ccc(Oc2ccccc2Cl)cc1`, the inhibition under setting [2] is 24.1%. Still for that read-out and setting: with `O=C(Nc1ccc(Oc2ccc(Cl)cc2)cc1)c1cc(Cl)ccc1NS(=O)(=O)c1ccc(Oc2ccccc2Cl)cc1` the figure was 14.2%; with `O=C(Nc1ccc2ccccc2c1O)c1cc(Cl)ccc1NS(=O)(=O)c1ccc(Oc2ccccc2Cl)cc1`, 14%; with `O=C(Nc1cc(Cl)cc(Cl)c1O)c1cc(Cl)ccc1NS(=O)(=O)c1ccc(Oc2ccccc2Cl)cc1`, 74.3%.

`O=C(Nc1ccc([N+](=O)[O-])cc1)c1cc(Cl)ccc1NS(=O)(=O)c1ccc(Oc2ccccc2Cl)cc1`: the inhibition under setting [2] was 29.8%. For the compound `O=C(Nc1cc(Cl)cc([N+](=O)[O-])c1O)c1cc(Cl)ccc1NS(=O)(=O)c1ccc(Oc2ccccc2Cl)cc1`, the inhibition under setting [2] is 92.4%.

On to `CCCOc1ccc(NC(=O)c2cc(Cl)ccc2NS(=O)(=O)c2ccc(Oc3ccccc3Cl)cc2)cc1`, for which the inhibition under setting [2] was determined as 43.9%. For the compound `CC(=O)Nc1ccc(NC(=O)c2cc(Cl)ccc2NS(=O)(=O)c2ccc(Oc3ccccc3Cl)cc2)cc1`, the inhibition under setting [2] was found to be 63.1%. For `O=C(Nc1ccc(O)cc1[N+](=O)[O-])c1cc(Cl)ccc1NS(=O)(=O)c1ccc(Oc2ccccc2Cl)cc1`, the inhibition under setting [2] was found to be 32.2%. Same read-out and setting: with `O=C(Nc1ccc([N+](=O)[O-])c2ccccc12)c1cc(Cl)ccc1NS(=O)(=O)c1ccc(Oc2ccccc2Cl)cc1` the figure was 22.7%; with `O=C(Nc1ccccc1)c1cc(Cl)ccc1NS(=O)(=O)c1ccc(Oc2ccccc2Cl)cc1`, 54.2%.

As for `O=C(Nc1ccc(Oc2ccccc2Cl)cc1)c1cc(Cl)ccc1NS(=O)(=O)c1ccc(Oc2ccccc2Cl)cc1`, the inhibition under setting [2] was determined as 19.7%. Still for that read-out and setting: with `CCOc1ccccc1CCNC(=O)c1cc(Cl)ccc1NS(=O)(=O)c1ccc(Oc2ccccc2Cl)cc1` the figure was 9.83%. Turning to `CNC(=O)c1cc(Cl)ccc1NS(=O)(=O)c1ccc2[nH]cnc2c1`, the inhibition (PRVABC59, Concentration 49.5 uM, Number of replicates 2.0, Standard deviation 2.3657282322003765 %) is -9.41%.
